DT40 TDP1 no CPT = qHTS for Inhibitors of human tyrosyl-DNA phosphodiesterase 1 (TDP1): qHTS in cells in absence of CPT. DT40 Tdp1-/- hTDP1 cells, no CPT, ATP luminescence, 48 h. Potency, µM (doses to about 46.2 µM), actives largely listed as inhibitors. hit rate 15% among 420,000. AID 686978, 2013; further: nearly all actives have a fitted effect of over 55% in size
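Compound effects on proliferation are scored in DT40 Tdp1-/-;hTDP1 cells in the absence of CPT. ATP levels (CellTiter-Glo luminescence) are recorded after a ≥48 hr, 37 °C incubation.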
DRD3 antagonist = D3 dopamine receptor (human) antagonism; hit rate 2.5% among 360,000; D3R cells, DiscoveRx beta-arrestin luminescence, antagonist mode; active compounds read low; P35462; max response, negative = inhibition, %; in the data active means max response below about -50%; inconclusive means no clear call, values can overlap the other calls
Target sequence (P35462 whole entry, looked up): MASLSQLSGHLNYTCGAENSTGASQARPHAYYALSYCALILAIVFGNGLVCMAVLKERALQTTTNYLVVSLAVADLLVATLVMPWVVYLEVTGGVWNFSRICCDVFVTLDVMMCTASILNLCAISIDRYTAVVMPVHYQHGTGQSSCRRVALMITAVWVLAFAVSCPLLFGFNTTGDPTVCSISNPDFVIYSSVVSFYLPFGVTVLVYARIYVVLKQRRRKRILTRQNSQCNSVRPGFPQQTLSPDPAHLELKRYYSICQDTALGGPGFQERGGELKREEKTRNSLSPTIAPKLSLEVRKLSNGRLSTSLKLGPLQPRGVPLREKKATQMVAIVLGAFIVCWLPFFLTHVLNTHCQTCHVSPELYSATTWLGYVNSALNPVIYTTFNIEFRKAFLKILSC
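Cells expressing the human receptor were seeded at 1500 cells/well, incubated overnight at 37 degrees C in 5% CO2, then exposed to library compounds with dopamine controls for 90 minutes at 37 degrees C before luminescent detection.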
TDP1 cell CPT = DT40-hTDP1 cell growth loss with CPT; chicken DT40 Tdp1-/-;hTDP1 cells + 20 nM CPT, ATP luminescence, 48 h; Potency, µM (series often up to 46.2 µM), hits mostly inhibitors; hit rate 12% among 420,000; AID 686979; further: nearly all actives have a fitted effect of over 55% in size
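Chicken DT40 Tdp1-/- cells complemented with human TDP1, 400 cells/well, exposed to compounds plus 20 nM camptothecin for at least 48 h at 37 C; viability read as ATP content by CellTiter-Glo luminescence.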
IL1B secr inh = inhibitors of inflammasome signaling (IL-1 beta secretion); activity change, % at 57.5 µM; hit rate 4.7% among 360,000; THP-1 LPS/ATP IL-1B secretion, AlphaLISA, 16 h; active compounds read low; in the data active means activity change below about -50%; inconclusive means mostly about -30% to -49%
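Secreted IL-1B measured by AlphaLISA bead assay after 16 h compound exposure of THP-1 cells; compounds (final up to 57.5 uM) added 1 h before LPS (250 ng/mL) and ATP (1.25 mM) stimulation; lower signal means less secretion.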
ClpP mod = qHTS Assay for Activators of ClpP; Potency, µM (series often up to 57.5 µM); hit rate 1.9% among 340,000; purified B. subtilis ClpP, FRET peptide cleavage, 20 min; ATP-dependent Clp protease proteolytic subunit (Bacillus subtilis (strain 168)), P80244; active means well fitted falling curve with a large enough effect; inconclusive means small, poorly fitted or top-dose-only effect; inactive means no such curve, though single readings can be large or run the other way; further: the source files actives as falling curves though it sought activators and does not explain the sign; nearly all actives have a fitted effect of over 65% in size
Target sequence (P80244 whole entry, looked up): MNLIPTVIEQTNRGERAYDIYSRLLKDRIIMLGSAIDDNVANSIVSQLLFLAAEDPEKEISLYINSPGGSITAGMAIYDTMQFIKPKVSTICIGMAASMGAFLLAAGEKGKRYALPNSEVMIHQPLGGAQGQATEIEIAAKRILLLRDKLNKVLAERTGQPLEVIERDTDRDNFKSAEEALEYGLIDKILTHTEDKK
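FRET quenching reversal measured ClpP activation: 10 microg/mL B. subtilis ClpP at pH 8 with the FRET-FV decapeptide, read at 430 nm after 320 nm excitation. The 20-min minus 0-min signal was scaled between DMSO/no-enzyme wells and ADEP (5.8 microM final).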
D3 ag = agonists of human D3 dopamine receptor; P35462; D3R DiscoveRx beta-arrestin cells, luminescence, 90 min; max activation, %; AID 652048; hit rate 0.58% among 410,000; in the data active means max activation above about 30%
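Cells at 1500/well, incubated overnight, then treated with pinned compounds (dopamine as control) for 90 min at 37 degrees C. DiscoveRx reagent added for 30 - 60 minutes at room temperature; luminescence read.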
Numbers stand for hits; - = inactive; ? = inconclusive; . = no result given; [ ] = another dose, or the depositor's remark. Sampled rows, rich in hits. Any-hit rate of the full collection: about 21%. Unless noted, the call rests on the fitted dose curve; in most records, active means well fitted inhibition curve with a large enough effect; inconclusive means small, poorly fitted or top-dose-only effect; inactive means flat fitted curve, though single readings scatter.

SMILES | DT40 TDP1 no CPT | DRD3 antagonist | TDP1 cell CPT | IL1B secr inh | ClpP mod | D3 ag
Cc1cc(=O)n2cccc(O)c2n1 | 4.6µM | - | 3.7µM | -57 | . | -
COc1cc(-c2nc3ccccn3c2Nc2ccccc2C)ccc1O | ? | . | ? | . | - | -
Cc1[nH]c2ccccc2c1C(=O)C(=O)NCc1cccs1 | ? | - | - | - | . | -
CCOc1ccccc1NS(=O)(=O)c1ccc2c(c1)CC(C)N2C(=O)C1CCC1 (centres undefined) | 15µM | . | 23µM | . | - | -
COc1ccc(CCn2c(=N)c(C(=O)NC3CCCC3)cc3c(=O)n4ccccc4nc32)cc1OC | 0.65µM | - | 0.73µM | - | - | -
NC(=O)c1ccsc1NC(=O)c1coc2ccccc2c1=O | 29.1µM | - | ? | - | - | -
C=C(C)C1CC=C(CN2CCN(Cc3ccccc3)CC2)CC1 (centres undefined) | ? | -56.5 | ? | - | - | -
O=C(O)CCCCCCCCCCP(=O)(c1ccccc1)c1ccccc1 | - | - | - | - | . | -
Cc1cccc(C(=O)NNC(=O)C2CCN(C(=O)OC(C)(C)C)CC2)c1 | - | - | - | - | - | -
Cc1nc(-c2cccc(S(=O)(=O)N3CCCCC3)c2)cs1 | - | - | - | -89.2 | . | -
COC(=O)C1=C(C)NC(C)=C(C(=O)OC)C1c1ccc(-c2cc(Cl)ccc2Cl)o1 | - | - | - | -68 | - | -
Cc1cc2oc3c(c(=O)c2cc1C)C(c1ccc(C(C)C)cc1)N(CCCN1CCOCC1)C3=O (centres undefined) | ? | - | 21µM | - | - | -
O=C(c1ccc(Cl)cc1)N(c1ccccn1)C1CCCCC1 | 26µM | - | - | - | - | -
COc1cc(C(=O)NC(=S)Nc2nccs2)cc(OC)c1OC | 21µM | - | ? | - | . | -
O=C(O)C(c1ccccc1)C(c1ccccc1)c1ccccc1 (centres undefined) | - | - | - | - | . | -
COc1ccc(CCC(=O)N2c3ccccc3N=C(c3ccc4c(c3)OCO4)C2C(=O)NCc2ccccc2)cc1 (centres undefined) | ? | ? | ? | - | 32µM | -
COC(=O)c1ccc2nc(C3CCCCC3)c(Cc3ccc(C)cc3)n2c1 | 23.1µM | - | 25.9µM | - | - | -
CCc1nc2c(OCCn3cccc3)cccn2c1N(C)C(=O)CC(C)C | ? | - | - | - | - | -
COc1ccc(Cn2c(=N)c(C(=O)NC3CCCCC3)cc3c(=O)n4ccccc4nc32)cc1 | 8.2µM | - | 18µM | - | - | -
CCOC(=O)/C(=N\Nc1ccccc1Cl)N1CCN(C)CC1 | ? | - | ? | -58 | - | -
COC(=O)c1c(NC(=O)CCC(=O)O)sc(Cc2ccccc2)c1C | - | - | - | - | - | -
COc1nc(-c2ccc(Cl)cc2Cl)nc2ccccc12 | ? | - | ? | - | . | -
COc1ccccc1NC(=O)N1CCCC1C(=O)NCCc1ccccc1 (centres undefined) | - | - | - | - | - | -
O=C(CCCOc1ccccc1)N1CCN(c2ccc(F)cc2)CC1 | 18µM | - | ? | - | - | -
CCCCn1c(=N)c(C(=O)NC2CCCCC2)cc2c(=O)n3cccc(C)c3nc21 | - | . | - | . | - | -
SMILES | DT40 TDP1 no CPT | DRD3 antagonist | TDP1 cell CPT | IL1B secr inh | ClpP mod | D3 ag
O=C(OCCO)c1ccccc1O | - | . | - | . | . | -
CCCn1c(NC(=O)c2ccc(C)cc2)nc2ccccc21 | 26µM | - | ? | - | - | -
Cn1c(C(=O)N2CCN(Cc3ccc4c(c3)OCO4)CC2)cc2sccc21 | ? | -96 | ? | ? | - | -
NS(=O)(=O)c1cccc(-n2cnnn2)c1 | - | - | - | - | . | -
COc1cc(OC)cc(N(C(=O)C2COc3ccccc3O2)C(C(=O)NC2CCCCC2)c2ccc(O)cc2)c1 (centres undefined) | ? | ? | ? | -60 | ? | -
CC(CN1CCCCC1)NC(=O)c1cc(-c2ccccn2)nc2ccc(Cl)cc12 (centres undefined) | - | - | - | - | - | -
COc1cccc(NC(=O)/C=C/c2ccccc2[N+](=O)[O-])c1 | ? | - | ? | - | - | -
CCC1OC(=O)C(C)[C@@H](O[C@H]2C[C@@](C)(OC)C(O)C(C)O2)C(C)[C@@H](O[C@@H]2OC(C)CC(N(C)C)C2O)[C@@](C)(O)CC(C)C2NC(COCCOC)O[C@H](C2C)[C@@]1(C)O (some centres undefined) | - | . | - | . | . | .
Cc1cc(NS(=O)(=O)c2ccc3nc(-c4ccccc4)[nH]c3c2)ccc1Br | 15µM | . | ? | . | - | -
COC(=O)c1ccc(C(=O)NN)cc1 | - | - | - | - | - | -
Cc1ccc(-c2nc3cc(Cl)ccc3o2)cc1NC(=O)COc1ccccc1C | 11µM | . | 8.9µM | . | - | .
CN(Cc1cn(Cc2ccccc2)nn1)C1CN(Cc2cn(Cc3ccccc3)nn2)S(=O)(=O)C1 (centres undefined) | ? | - | - | - | - | -
CCOC(=O)CS(=O)(=O)c1nc(-c2ccccc2)cc(C(F)(F)F)n1 | 1.6µM | -69 | 0.65µM | -125 | - | -
CCOC(=O)C1=C(C)C/C(=N\NC(=O)c2ccccc2O)CC1 | ? | - | 8.2µM | - | - | -
COc1ccc(NC(=O)C(CC(=O)O)Cc2ccccc2)cc1 (centres undefined) | - | - | - | - | - | -
C=CC[C@@H](Cc1ccc(F)cc1)C(=O)OC[C@@H]1CCCN1C(=O)[C@@H](CC=C)CC(=O)N[C@@H](CO)Cc1ccccc1 | 18.4µM | - | ? | - | - | -
O=C1c2oc3ccccc3c(=O)c2C(c2cccs2)N1CCCN1CCOCC1 (centres undefined) | - | - | 18µM | - | - | -
CCn1c(COc2ccc(OC)cc2)nc2ccccc21 | ? | - | - | - | - | -
NC(=O)CCn1cnc2ccccc21 | - | - | - | - | . | -
Cn1c(Cn2nnc3ccccc32)nnc1SCC(=O)N1c2ccccc2CCc2ccccc21 | ? | - | 23µM | - | - | -
O=C(COC(=O)/C=C/C(=O)N1CCN(c2ccccc2)CC1)NC(c1ccccc1)c1ccccc1 | ? | - | ? | -54 | - | -
O=C(c1sccc1Cl)N1CCN(Cc2ccc3c(c2)OCO3)CC1 | ? | - | - | -81 | - | -
Cc1ccccc1OCC(=O)Nc1ccc([N+](=O)[O-])cc1 | ? | - | - | - | - | -
CCCCNC(=S)Nc1cc([N+](=O)[O-])ccc1C | - | - | - | - | - | -
Cc1ccccc1OCCn1c(=N)n(C(C)C)c2ccccc21 | 6.5µM | . | 8.2µM | . | - | -
Cc1sc2ncnc(NCC(c3ccccc3)N(C)C)c2c1C (centres undefined) | ? | ? | ? | ? | . | -
